Values joined by “and” are separate entries in the source; they are usually repeats but may differ in a detail not shown here. Equal entries are not always repeated. Inconclusive results are not listed. Active and inactive are the calls of the source. Unless noted, calls come from the whole dose curve; as a rule, active = well fitted curve in the direction sought with a large enough effect; inconclusive = small, poorly fitted or top-dose-only effect, or another doubt; inactive = no such curve, though single readings can be large; an effect the other way counts as inactive or inconclusive.
What was measured:
[1] = target: Mitogen-activated protein kinase 10 (Mus musculus) (UniProt Q61831); assay: JNK3 AlphaScreen Assay (AID 530; active = well fitted curve in either direction with a large enough effect, not every such curve was filed as active;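 note: kinase came from lysate of stimulated human HepG2 cells; signal reports phosphorylation of biotinylated GST-cJun 1-79 at Ser73 with 10 µM ATP; % is set by controls: 0 for no effect and ±100 for the full control effect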)
Method in brief: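 Activity was read by AlphaScreen after JNK3-containing HepG2 lysate (cytokine pre-activated) phosphorylated biotinylated GST-cJun with 10 uM ATP at room temperature. Phospho-Ser73 cJun antibody with Protein-A acceptor beads provided detection.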

[2] = Cell Viability - N2a (AID 540); settings: N2a mouse neuroblastoma cell viability; at 92.2 µM (top of the series);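 note: plate controls were DMSO alone for no effect and tamoxifen control for full effect; nearly all actives have a fitted effect of over 45% in size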
Method in brief: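 CellTiter-Glo ATP luminescence, read 20 min after reagent at room temperature, reported viability following 40 h compound treatment at 37 °C. N2a mouse neuroblastoma cells seeded 1500/well; Hill equation gave AC50.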

[3] = Cell Viability - NIH 3T3 (AID 541);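 note: cells exposed to compound for 40 hours; plate controls were DMSO alone for no effect and tamoxifen positive control for full effect; nearly all actives have a fitted effect of over 25% in size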
Method in brief: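 Intracellular ATP (CellTiter-Glo luminescence, 20 min at room temperature) measured after 40 hr compound exposure at 37 °C of 1000 NIH 3T3 mouse fibroblasts/well in complete medium; AC50 derived by Hill-equation modelling of qHTS concentration-response curves.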

[4] = Cell Viability - HUV-EC-C (AID 542);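 note: cells exposed to compound for 40 hours; % is set by controls: 0 for no effect and ±100 for the full control effect; nearly all actives have a fitted effect of over 35% in size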
Method in brief: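 CellTiter-Glo luminescence measured ATP loss in HUV-EC-C cells (1000/well) after 40 hr compound exposure at 37 °C, in complete culture medium. Concentration-response data were Hill-fitted to give AC50.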

[5] = Cell Viability - H-4-II-E (AID 543);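 note: cells exposed to compound for 40 hours; % is set by controls: 0 for no effect and ±100 for the full control effect; nearly all actives have a fitted effect of over 35% in size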
Method in brief: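 CellTiter-Glo luminescence (intracellular ATP) measured after 40 h compound exposure at 37 °C in H-4-II-E rat hepatoma cells seeded at 1500/well. Values are AC50s fitted with the standard Hill equation.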

[6] = Cell Viability - SH-SY5Y (AID 544); settings: SH-SY5Y neuroblastoma cell viability; at 92.2 µM (top of the series);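 note: cells exposed to compound for 40 hours; nearly all actives have a fitted effect of over 55% in size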
Method in brief: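 Cytotoxicity measured via ATP-dependent luciferase luminescence (CellTiter-Glo) following 40 h, 37 °C exposure of 1500 SH-SY5Y cells per well. Concentration-response data were fitted with the standard Hill equation to give AC50.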

[7] = Cell Viability - Renal Proximal Tubule (AID 545);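 note: cells exposed to compound for 40 hours; nearly all actives have a fitted effect of over 40% in size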
Method in brief: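 Rat kidney proximal tubule cells, freshly isolated; 1000 cells/well, 5 hr settle, compound 40 hr 37 °C. CellTiter-Glo 20 min RT, luminescence read. AC50 by standard Hill fit.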

[8] = Cell Viability - Mesenchymal (AID 546); settings: mesenchymal cells viability, qHTS; at 91.7 µM (top of the series);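 note: cells exposed to compound for 40 hours before reading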
Method in brief: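 Human renal mesenchymal cells (glomerulus-derived), 1000 cells/well, 5 hr 37 °C pre-incubation; compound 40 hr, 37 °C; CellTiter-Glo, 20 min RT; luminescence; AC50 via Hill equation.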

[9] = Cellular Toxicity (caspase-3) HepG2 (AID 654);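 note: cells exposed to compound for 16 hours before reading; 0% = DMSO alone and 100% = caspase signal from 100 µM tamoxifen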
Method in brief: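 Caspase 3/7 activation is measured as a luminescence increase (aminoluciferin substrate) after 16 h compound exposure of human hepatocarcinoma HepG2 cells. AC50 values are Hill fits, scaled between DMSO baseline and 100 uM tamoxifen stimulation.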

[10] = Cellular Toxicity (caspase-3) Jurkat (AID 655); settings: Jurkat caspase-3 activation, luminescence; caspase-3 activation: at 92.2 µM (top of the series), DMSO = 0%, tamoxifen = 100%;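 note: cells exposed to compound for 16 h at 37 °C before reading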
Method in brief: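 Luminescent caspase-3/7 readout (aminoluciferin substrate cleavage) in human T-cell leukemia Jurkat cells after 16 hr compound exposure. Concentration-response normalized to DMSO and 100 uM tamoxifen; AC50 by standard Hill equation.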

[11] = Cellular Toxicity (caspase-3) HUV-EC-C (AID 656)
Method in brief: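 Luminescent caspase-3/7 activation (aminoluciferin substrate cleavage) in HUV-EC-C cells after 16 hr compound exposure, 37°C. Signal normalized to DMSO basal and 100 uM tamoxifen as 100%; AC50 from concentration-response fitted with the Hill equation.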

[12] = Cellular Toxicity (caspase-3) SHSY5Y (AID 657);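 note: cells exposed to compound for 16 hours at 37 °C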
Method in brief: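 Luminescent caspase-3/7 readout (aminoluciferin release) in SH-SY5Y cells after 16 h compound exposure in complete medium. Activity scaled between DMSO basal and 10 uM staurosporine as 100%; concentration-response fitted to Hill equation for AC50.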

[13] = Cellular Toxicity (caspase-3) BJ (AID 658);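 note: cells exposed to compound for 16 hours; 0% = DMSO basal and 100% = 10 µM staurosporine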
Method in brief: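 qHTS, BJ fibroblasts, 1000 cells/well; 5 hr preincubation, 16 hr compound, 37 °C; Caspase-Glo 3/7 reagent, 1 hr RT; luminescence. DMSO = 0%, 10 uM staurosporine = 100%. Hill-equation AC50.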

[14] = Cellular Toxicity (caspase-3) MRC-5 (AID 659);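 note: 0% = DMSO basal and 100% = 10 µM staurosporine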
Method in brief: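 MRC-5 fibroblasts, 1500/well; 16 h cpd, 37 °C; Caspase-Glo 3/7, 1 h RT; lumi read. Norm: DMSO = 0%, 10 uM staurosporine = 100%. Hill-fit AC50 from qHTS conc-response.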

[15] = Cellular Toxicity (caspase-3) H-4-II-E (AID 663);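 note: cells exposed to compound for 16 hr before readout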
Method in brief: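 H-4-II-E rat hepatoma, 1500 cells/well, 5 hr settle at 37 °C; compound 16 hr, 37 °C, complete medium; Caspase-Glo 3/7, 20 min RT; luminescence. DMSO = 0%, 100 uM tamoxifen = 100%; Hill-equation AC50.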

[16] = Cellular Toxicity (caspase-3) Hek293 (AID 664);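 note: cells exposed to compound for 16 h at 37 °C before readout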
Method in brief: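 Concentration-response qHTS: caspase 3/7 activation measured by luminescent aminoluciferin substrate cleavage after 16 h compound exposure of Hek 293 cells. AC50 from Hill equation, with DMSO as basal and 100 uM tamoxifen as 100%.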

[17] = Cellular Toxicity (caspase-3) N2a (AID 665);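 note: compound exposure lasted 16 h at 37 °C before readout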
Method in brief: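 Caspase-3/7 activation measured as luminescence from Caspase-Glo reagent (1 h, room temperature) after 16 h compound exposure of mouse N2a cells. AC50 values from Hill-equation concentration-response, scaled between DMSO and 10 uM staurosporine.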

[18] = target: Glucocorticoid receptor (Homo sapiens) (UniProt P04150); assay: GR-GFP Redistribution (AID 450;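 active = compounds whose dose series gives a full or clear partial fitted curve of increased nuclear translocation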; note: potency is the fitted concentration of half-maximal effect); settings: U2OS GR-GFP nuclear translocation, laser cytometry, 2 h
Sequence of Glucocorticoid receptor (Homo sapiens) (P04150 whole entry, looked up, the tested form may be a part): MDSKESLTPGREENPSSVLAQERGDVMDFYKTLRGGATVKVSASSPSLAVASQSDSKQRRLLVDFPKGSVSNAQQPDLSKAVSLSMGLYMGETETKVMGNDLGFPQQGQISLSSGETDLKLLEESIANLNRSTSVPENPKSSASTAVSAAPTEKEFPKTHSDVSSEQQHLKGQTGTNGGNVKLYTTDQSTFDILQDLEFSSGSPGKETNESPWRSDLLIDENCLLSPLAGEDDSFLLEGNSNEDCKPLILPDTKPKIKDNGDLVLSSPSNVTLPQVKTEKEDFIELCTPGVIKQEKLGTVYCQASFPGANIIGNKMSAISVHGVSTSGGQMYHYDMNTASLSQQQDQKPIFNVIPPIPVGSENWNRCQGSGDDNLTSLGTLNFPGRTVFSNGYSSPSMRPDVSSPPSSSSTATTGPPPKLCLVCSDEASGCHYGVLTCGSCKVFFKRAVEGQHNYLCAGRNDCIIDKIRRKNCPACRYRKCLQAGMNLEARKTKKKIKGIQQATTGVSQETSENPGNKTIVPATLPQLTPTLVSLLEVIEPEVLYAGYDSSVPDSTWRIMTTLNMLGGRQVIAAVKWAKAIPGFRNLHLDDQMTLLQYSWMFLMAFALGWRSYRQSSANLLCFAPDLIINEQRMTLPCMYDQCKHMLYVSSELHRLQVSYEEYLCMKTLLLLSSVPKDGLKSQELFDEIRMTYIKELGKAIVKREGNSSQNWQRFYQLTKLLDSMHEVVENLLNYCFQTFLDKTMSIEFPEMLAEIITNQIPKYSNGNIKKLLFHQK

[19] = target: Glucocorticoid receptor (Homo sapiens) (UniProt P04150); assay: GR-EFC Redistribution (AID 451; calls by dose curve; note: potency is the fitted concentration of half-maximal effect); settings: CHO-K1 GR-EFC translocation, beta-gal luminescence, 2 h
Method in brief: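 CHO-K1 cells expressing nuclear EA and GR-ED fragments of b-gal; compounds titrated up to 46 uM final, 2 h at 37 C. GR nuclear translocation read as complemented b-gal luminescence after 1 h RT detection.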

[20] = target: 3',5'-cyclic-AMP phosphodiesterase 4B (Homo sapiens) (UniProt Q07343); assay: qHTS Assay for Inhibitors of PDE-IV (AID 607; active = well fitted activation curve with a large enough effect in the main read-out, with a control signal flat, not every such curve was filed as active; note: % of control where 0% means no effect)
Sequence of 3',5'-cyclic-AMP phosphodiesterase 4B (Homo sapiens) (Q07343 whole entry, looked up): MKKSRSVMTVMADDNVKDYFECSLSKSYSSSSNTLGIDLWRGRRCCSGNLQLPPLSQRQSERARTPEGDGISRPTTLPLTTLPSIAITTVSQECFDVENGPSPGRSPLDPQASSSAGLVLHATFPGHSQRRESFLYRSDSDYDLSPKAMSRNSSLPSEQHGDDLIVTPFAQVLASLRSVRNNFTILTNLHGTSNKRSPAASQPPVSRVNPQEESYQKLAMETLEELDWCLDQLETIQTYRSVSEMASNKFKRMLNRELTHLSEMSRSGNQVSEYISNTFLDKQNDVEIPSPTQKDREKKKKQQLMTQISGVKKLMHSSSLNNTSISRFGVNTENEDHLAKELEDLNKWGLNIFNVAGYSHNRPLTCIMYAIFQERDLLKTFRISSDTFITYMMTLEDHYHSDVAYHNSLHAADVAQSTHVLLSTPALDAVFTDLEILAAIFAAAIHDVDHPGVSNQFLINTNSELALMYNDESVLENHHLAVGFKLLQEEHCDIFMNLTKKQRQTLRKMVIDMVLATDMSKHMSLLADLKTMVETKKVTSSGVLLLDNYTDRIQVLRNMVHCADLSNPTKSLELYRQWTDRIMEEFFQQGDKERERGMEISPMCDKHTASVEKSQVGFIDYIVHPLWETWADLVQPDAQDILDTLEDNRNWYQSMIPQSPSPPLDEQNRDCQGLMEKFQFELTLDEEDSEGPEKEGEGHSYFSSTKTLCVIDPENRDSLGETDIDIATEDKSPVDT
Method in brief: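 ACTOne HEK293 cells carry a modified cAMP-gated CNG channel and express endogenous PDE4; plated 1000 cells/well, compounds up to 22.9 uM final. Membrane-potential dye fluorescence (ex 535/em 590) was read; parental cells received 10 uM forskolin + 100 uM RO 20-1724.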

CCCCCCCC(=O)O
inactive: outcome [1] | activity change, negative = cytotoxicity [2] -0.485% and -3.97% | outcome [3] | Potency [4] | Potency [5] | viability change, negative = cytotoxic [6] 0.495% and -6.94% | outcome [7] | activity change, negative = cytotoxicity [8] 4.9% and 1.62% | outcome [9] | caspase-3 activation [10] -0.427% and 1.06% | outcome [11] | outcome [12] | outcome [13] | outcome [14] | outcome [15] | outcome [16] | outcome [17]

IC(I)I
inactive: outcome [1] | activity change, negative = cytotoxicity [2] -10.4% | outcome [3] | Potency [4] | Potency [5] | viability change, negative = cytotoxic [6] -2.58% | outcome [7] | activity change, negative = cytotoxicity [8] 5.44% | outcome [9] | caspase-3 activation [10] -0.0373% | outcome [11] | outcome [12] | outcome [13] | outcome [14] | outcome [15] | outcome [16] | outcome [17]

Cc1cc(C(=O)NNCc2ccccc2)no1
inactive: Potency [18] > 20.6 µM | Potency [19] > 20.6 µM | outcome [1] | outcome [20]
